Molecules are shown by their SMILES.

Consider seven molecules from ChEMBL document CHEMBL1961873, “Compounds: GSK PKIS; Assays: Nanosyn kinase panel” (2012).

The target of test [1] is Fibroblast growth factor receptor 4 (Homo sapiens) (UniProt P22455). The note with it: at 1 µM.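 Note: reported figure is the averaged percent inhibition of FGFR4, from the GSK PKIS kinase screening panel.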
Test [2] concerns the target Tyrosine-protein kinase Fgr (Homo sapiens) (UniProt P09769). The note with it: at 0.1 µM.
For test [3] the target is unchanged. The settings on record: at 1 µM.
Test [4] has as its target Vascular endothelial growth factor receptor 1 (Homo sapiens) (UniProt P17948). The settings on record: at 0.1 µM.
Test [5] has the same target. The settings on record: at 1 µM.
For test [6], the target named is Receptor-type tyrosine-protein kinase FLT3 (Homo sapiens) (UniProt P36888). The settings on record: at 0.1 µM.
The target is the same in test [7]. The note with it: at 1 µM.
Test [8] deals with T1, Receptor-type tyrosine-protein kinase FLT3 (Homo sapiens), P36888 [D835Y].
T1 sequence (whole entry): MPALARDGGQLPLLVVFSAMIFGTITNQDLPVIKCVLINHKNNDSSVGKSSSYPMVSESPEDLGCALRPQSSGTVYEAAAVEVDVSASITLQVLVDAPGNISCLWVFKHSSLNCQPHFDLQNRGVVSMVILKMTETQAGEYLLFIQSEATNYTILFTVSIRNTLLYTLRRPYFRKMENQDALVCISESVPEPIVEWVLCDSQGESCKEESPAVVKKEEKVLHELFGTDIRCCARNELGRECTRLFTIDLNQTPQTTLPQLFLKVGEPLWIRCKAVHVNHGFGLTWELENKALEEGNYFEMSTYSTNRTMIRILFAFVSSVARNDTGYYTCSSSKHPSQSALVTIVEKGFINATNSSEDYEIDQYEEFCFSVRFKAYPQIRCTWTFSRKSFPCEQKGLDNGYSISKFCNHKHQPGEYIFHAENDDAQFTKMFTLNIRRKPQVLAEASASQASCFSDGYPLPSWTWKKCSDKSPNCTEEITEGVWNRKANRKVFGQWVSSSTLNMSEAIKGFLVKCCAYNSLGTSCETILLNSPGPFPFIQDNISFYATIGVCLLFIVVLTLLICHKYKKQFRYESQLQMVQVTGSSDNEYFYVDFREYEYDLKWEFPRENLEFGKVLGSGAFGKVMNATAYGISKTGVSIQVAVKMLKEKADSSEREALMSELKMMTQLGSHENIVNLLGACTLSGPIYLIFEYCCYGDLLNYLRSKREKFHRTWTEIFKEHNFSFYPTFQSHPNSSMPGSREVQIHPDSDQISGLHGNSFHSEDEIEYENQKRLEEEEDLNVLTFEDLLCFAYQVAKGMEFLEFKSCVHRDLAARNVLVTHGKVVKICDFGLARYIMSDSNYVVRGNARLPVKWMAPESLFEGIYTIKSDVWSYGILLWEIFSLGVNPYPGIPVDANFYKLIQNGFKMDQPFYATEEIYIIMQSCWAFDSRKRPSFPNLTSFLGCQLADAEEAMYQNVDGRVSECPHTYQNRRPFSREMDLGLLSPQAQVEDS
The settings on record: at 0.1 µM.

Test [9] concerns the target Non-receptor tyrosine-protein kinase TYK2 (Homo sapiens) (UniProt P29597). The note with it: at 1 µM.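 Note: values are mean percent inhibition of TYK2 kinase.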
Test [10] deals with T2, Tyrosine-protein kinase receptor TYRO3 (Homo sapiens) (UniProt Q06418).
T2 sequence (whole entry): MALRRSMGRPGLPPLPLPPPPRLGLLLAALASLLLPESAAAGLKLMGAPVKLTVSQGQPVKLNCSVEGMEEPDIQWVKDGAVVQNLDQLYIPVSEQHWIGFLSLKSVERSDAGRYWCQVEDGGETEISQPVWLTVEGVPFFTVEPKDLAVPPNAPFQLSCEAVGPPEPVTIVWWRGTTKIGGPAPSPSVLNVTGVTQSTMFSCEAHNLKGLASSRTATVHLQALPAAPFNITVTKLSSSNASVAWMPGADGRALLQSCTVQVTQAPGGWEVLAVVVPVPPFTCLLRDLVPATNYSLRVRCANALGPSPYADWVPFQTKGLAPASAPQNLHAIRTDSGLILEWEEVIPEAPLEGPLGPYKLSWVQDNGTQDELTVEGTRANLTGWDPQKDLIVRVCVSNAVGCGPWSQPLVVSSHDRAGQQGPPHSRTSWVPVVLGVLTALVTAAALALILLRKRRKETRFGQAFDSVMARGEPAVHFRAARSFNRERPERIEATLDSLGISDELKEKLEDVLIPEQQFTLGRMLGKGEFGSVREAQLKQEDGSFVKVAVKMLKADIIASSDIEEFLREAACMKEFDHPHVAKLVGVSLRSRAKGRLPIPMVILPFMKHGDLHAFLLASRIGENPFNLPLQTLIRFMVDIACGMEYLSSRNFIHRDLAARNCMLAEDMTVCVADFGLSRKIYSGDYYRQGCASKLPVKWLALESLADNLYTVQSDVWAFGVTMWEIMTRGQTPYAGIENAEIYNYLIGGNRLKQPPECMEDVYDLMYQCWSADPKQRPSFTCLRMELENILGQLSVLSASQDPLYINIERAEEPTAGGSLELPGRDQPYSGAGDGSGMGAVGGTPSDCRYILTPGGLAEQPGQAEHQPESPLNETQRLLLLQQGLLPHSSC
The note with it: at 0.1 µM.

Test [11] has as its target T2, Tyrosine-protein kinase receptor TYRO3 (Homo sapiens). The settings on record: at 1 µM.
Test [12] addresses Tyrosine-protein kinase Yes (Homo sapiens) (UniProt P07947). The note with it: at 0.1 µM.
The target is the same in test [13]. The settings on record: at 1 µM.
In test [14] the target is T3, Tyrosine-protein kinase ZAP-70 (Homo sapiens) (UniProt P43403).
T3 sequence (whole entry): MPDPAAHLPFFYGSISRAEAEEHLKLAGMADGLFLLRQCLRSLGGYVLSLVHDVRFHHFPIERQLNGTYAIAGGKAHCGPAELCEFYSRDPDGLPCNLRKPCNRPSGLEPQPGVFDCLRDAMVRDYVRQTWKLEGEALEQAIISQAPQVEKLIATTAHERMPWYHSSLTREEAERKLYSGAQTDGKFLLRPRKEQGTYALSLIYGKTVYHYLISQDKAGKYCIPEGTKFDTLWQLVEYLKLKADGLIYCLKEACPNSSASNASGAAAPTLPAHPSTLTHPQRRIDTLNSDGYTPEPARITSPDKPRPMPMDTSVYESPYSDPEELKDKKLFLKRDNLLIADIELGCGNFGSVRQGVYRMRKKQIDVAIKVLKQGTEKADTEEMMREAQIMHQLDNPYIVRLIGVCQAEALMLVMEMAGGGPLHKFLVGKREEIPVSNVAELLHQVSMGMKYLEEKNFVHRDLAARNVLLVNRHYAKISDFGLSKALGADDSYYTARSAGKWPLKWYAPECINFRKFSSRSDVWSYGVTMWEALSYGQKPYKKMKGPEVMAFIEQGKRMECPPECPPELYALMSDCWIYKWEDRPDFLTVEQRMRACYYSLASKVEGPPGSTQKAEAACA
The settings on record: at 0.1 µM.

For test [15], the target named is T3, Tyrosine-protein kinase ZAP-70 (Homo sapiens). The settings on record: at 1 µM.
In test [16] the target is Serine/threonine-protein kinase B-raf (Homo sapiens) (UniProt P15056). The note with it: at 0.1 µM.
Test [17] has the same target. The note with it: at 1 µM.
For test [18], the system named is Serine/threonine-protein kinase B-raf (Homo sapiens), P15056 [V600E]. The note with it: at 0.1 µM.
For test [19] the test system is unchanged. The settings on record: at 1 µM.
Test [20] deals with RAF proto-oncogene serine/threonine-protein kinase (Homo sapiens) (UniProt P04049). The note with it: at 0.1 µM.
Sequence of RAF proto-oncogene serine/threonine-protein kinase (Homo sapiens) (P04049 whole entry): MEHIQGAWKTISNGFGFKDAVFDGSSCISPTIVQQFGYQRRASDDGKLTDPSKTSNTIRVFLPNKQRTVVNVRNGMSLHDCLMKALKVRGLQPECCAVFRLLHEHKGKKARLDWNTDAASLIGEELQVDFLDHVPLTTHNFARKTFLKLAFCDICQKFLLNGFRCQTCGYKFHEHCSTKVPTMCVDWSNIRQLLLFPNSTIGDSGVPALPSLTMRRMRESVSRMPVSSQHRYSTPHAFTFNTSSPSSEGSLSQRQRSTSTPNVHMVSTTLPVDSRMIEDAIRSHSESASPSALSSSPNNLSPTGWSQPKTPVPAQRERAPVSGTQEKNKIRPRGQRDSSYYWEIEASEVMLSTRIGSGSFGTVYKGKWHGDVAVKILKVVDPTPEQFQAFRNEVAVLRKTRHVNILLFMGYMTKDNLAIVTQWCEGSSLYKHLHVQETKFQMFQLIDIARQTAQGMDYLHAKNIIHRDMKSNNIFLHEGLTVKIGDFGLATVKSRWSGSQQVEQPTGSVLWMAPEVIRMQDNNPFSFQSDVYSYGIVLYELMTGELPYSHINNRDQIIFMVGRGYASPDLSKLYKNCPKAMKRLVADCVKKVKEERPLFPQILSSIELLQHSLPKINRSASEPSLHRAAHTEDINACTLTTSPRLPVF

Sequence of Tyrosine-protein kinase Yes (Homo sapiens) (P07947 2-543 limits assumed): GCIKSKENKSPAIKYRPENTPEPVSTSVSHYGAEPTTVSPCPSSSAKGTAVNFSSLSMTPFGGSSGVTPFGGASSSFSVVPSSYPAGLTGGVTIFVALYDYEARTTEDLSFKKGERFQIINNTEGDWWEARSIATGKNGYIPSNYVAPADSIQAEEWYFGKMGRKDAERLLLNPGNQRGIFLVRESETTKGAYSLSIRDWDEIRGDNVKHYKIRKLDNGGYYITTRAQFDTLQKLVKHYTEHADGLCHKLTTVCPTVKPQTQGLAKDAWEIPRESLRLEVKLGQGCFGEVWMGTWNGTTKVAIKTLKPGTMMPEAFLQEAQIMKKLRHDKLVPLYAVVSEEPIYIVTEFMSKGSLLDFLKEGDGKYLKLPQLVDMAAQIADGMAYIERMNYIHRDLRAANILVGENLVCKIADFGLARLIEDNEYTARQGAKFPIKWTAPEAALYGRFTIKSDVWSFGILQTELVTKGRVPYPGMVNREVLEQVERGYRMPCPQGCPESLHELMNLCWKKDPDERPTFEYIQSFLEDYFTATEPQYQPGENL
Sequence of Vascular endothelial growth factor receptor 1 (Homo sapiens) (P17948 whole entry): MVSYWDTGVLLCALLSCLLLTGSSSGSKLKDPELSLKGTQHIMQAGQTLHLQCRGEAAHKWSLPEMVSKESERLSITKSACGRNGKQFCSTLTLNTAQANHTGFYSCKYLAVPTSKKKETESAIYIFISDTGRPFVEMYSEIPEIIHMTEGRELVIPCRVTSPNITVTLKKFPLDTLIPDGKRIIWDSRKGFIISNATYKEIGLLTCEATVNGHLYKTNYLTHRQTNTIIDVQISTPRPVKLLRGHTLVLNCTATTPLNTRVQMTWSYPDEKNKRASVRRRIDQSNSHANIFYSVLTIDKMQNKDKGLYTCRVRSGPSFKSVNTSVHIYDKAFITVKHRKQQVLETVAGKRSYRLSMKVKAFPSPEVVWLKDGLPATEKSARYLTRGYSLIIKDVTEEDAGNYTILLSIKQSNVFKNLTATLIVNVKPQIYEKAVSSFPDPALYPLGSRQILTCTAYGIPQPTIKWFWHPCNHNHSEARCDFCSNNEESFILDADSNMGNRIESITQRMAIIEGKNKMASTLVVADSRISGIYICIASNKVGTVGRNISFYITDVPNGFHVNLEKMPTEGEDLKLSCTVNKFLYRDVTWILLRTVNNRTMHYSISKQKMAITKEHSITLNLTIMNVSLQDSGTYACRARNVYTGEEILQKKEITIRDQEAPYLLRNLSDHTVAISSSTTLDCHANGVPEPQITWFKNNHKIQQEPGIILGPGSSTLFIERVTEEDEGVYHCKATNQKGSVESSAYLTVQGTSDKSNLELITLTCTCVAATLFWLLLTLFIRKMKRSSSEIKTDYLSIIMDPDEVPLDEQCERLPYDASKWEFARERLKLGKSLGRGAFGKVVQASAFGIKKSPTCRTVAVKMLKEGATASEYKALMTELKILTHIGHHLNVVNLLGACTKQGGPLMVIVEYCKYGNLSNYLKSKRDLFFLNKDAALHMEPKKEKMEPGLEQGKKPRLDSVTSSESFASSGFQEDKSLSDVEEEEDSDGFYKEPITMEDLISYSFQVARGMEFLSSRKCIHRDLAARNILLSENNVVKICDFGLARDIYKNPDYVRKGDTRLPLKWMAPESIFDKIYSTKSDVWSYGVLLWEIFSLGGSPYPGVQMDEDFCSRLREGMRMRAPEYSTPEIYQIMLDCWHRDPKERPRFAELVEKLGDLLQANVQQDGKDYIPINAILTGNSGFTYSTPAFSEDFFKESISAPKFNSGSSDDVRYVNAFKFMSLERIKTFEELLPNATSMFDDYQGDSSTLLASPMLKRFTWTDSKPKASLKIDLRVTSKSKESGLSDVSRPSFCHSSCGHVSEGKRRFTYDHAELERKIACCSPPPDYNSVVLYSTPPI
Sequence of Serine/threonine-protein kinase B-raf (Homo sapiens) (P15056 whole entry): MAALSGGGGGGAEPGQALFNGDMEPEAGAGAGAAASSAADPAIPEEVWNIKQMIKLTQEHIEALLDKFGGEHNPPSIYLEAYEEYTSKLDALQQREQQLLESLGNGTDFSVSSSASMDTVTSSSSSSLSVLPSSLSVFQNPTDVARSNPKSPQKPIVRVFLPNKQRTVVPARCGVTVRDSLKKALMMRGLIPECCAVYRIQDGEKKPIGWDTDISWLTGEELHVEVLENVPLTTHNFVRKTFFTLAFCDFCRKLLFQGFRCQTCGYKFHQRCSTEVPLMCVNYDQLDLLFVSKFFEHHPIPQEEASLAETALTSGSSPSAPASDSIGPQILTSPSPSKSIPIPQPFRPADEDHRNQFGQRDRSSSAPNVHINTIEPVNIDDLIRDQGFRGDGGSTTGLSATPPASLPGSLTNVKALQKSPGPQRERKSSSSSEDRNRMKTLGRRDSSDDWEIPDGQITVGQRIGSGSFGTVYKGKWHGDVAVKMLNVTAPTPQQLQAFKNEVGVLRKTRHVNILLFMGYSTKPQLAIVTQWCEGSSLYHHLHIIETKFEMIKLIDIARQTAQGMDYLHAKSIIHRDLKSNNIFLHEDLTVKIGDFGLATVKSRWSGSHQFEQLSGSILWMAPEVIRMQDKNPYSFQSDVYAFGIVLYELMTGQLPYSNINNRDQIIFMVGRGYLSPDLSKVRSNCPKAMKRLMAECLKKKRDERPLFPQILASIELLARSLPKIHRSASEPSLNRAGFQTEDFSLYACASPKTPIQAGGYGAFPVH
Sequence of Tyrosine-protein kinase Fgr (Homo sapiens) (P09769 2-529 limits assumed): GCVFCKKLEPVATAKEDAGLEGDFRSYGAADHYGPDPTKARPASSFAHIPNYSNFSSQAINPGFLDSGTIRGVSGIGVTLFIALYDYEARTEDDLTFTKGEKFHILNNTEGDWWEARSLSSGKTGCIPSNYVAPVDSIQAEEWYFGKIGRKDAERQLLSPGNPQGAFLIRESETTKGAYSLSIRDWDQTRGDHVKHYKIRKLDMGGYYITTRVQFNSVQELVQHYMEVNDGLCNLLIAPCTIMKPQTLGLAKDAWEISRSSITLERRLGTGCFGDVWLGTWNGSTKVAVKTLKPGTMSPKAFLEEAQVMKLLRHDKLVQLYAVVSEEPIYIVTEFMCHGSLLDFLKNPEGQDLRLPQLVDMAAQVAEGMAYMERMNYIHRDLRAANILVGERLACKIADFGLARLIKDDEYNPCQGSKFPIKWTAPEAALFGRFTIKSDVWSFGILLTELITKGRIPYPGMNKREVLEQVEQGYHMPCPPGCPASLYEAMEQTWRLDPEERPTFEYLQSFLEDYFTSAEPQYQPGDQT
Sequence of Fibroblast growth factor receptor 4 (Homo sapiens) (P22455 22-802 limits assumed): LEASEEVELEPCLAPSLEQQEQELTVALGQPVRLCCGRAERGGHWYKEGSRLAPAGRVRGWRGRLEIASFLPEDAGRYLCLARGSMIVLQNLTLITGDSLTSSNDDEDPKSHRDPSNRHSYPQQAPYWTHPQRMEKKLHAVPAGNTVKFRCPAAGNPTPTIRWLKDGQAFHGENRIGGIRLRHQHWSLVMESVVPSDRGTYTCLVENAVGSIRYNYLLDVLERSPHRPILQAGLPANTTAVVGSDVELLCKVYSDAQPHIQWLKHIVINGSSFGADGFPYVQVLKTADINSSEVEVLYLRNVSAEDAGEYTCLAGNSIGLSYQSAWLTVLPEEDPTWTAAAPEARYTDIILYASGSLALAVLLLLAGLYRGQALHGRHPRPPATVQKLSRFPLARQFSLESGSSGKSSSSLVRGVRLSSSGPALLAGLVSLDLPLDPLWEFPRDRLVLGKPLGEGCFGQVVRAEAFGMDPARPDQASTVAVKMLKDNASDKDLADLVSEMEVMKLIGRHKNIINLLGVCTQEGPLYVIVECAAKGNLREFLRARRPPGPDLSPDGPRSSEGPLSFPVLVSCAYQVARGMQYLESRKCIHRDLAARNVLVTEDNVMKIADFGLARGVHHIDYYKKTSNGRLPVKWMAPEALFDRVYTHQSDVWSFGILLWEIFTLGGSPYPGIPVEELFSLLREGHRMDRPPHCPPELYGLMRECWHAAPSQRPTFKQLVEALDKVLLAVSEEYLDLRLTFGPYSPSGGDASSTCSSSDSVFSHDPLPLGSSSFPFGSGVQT
Sequence of Serine/threonine-protein kinase B-raf (Homo sapiens), P15056 [V600E] (P15056 whole entry V600E): as the sequence (P15056 whole entry) above, with V600E counted along it

As a reminder, the inhibition is the change of the read-out against control, counted positive when it falls. For the molecule `NC(=O)c1cc(-c2ccncc2)cc(-c2ccccc2)c1N`, the inhibition is 1.49% in [1]; 6.05% in test [2]; 27% in [3]; 1.74% in test [4]; 5.65% in test [5]; -1.2% in test [6]. Further, the inhibition in test [7] was 4.55%; in [8] it was -0.35%; in test [9], -2.55%; in [10], 2.62%; in test [11] it was 3.61%; in test [12] it was 7.5%. Further, the inhibition in test [13] was determined as 36%; in [14], 4.11%; in [15], 29%; in test [16], 8.42%; in test [17] it was 8.98%; in [18] it was 8.18%. Also, the values for the inhibition in test [19] and in test [20] were 8.65% and 1.06%, respectively.

Take `CCN(CC)Cc1ccc(Nc2nccc(-c3cnn4ncccc34)n2)cc1`: the inhibition in test [1] was -3.39%; in test [2] it was 2.7%; in [3], 11.3%; in test [4] it was 3.62%; in test [5], 16.2%; in test [6], 7.95%. The inhibition in test [7] was 47.7%; in test [8], -3.04%; in test [9], 11.6%; in [10], 4.07%; in test [11], 18.2%; in test [12], 4.42%. In addition, the inhibition was 22.5% in test [13]; -3.68% in test [14]; -4.19% in test [15]; 7.03% in [16]; 17.7% in test [17]; 4.68% in test [18]. Moreover, the figures for the inhibition in test [19] and in [20] were 14% and 0.49%, respectively.

For the molecule `CN(C)CCCNc1nccc(-c2c(-c3ccc(F)cc3)nn3cc(C(F)(F)F)ccc23)n1`, the inhibition in test [1] was -0.45%; in [2] it was 1.41%; in test [3], 9.12%; in test [4], 0.51%; in [5], 1.19%; in test [6], 0.5%. Besides, the inhibition was 4.18% in test [7]; -2.41% in test [8]; -0.14% in [9]; 1.1% in [10]; 1.35% in test [11]; 0.79% in test [12]. Further, the inhibition in test [13] is -0.45%; in [14], -2.33%; in test [15], -4.78%; in test [16], 2.11%; in test [17], 2.24%; in [18], 2.52%. Further, the inhibition in test [19] worked out at 2.19%; in [20] it was 3.17%.

With `NS(=O)(=O)c1ccc(N/N=C2\C(=O)Nc3ccc(C(=O)NCCCn4ccnc4)cc32)cc1`, the inhibition was determined as 2.46% in test [1]; 5.97% in [2]; 13.4% in [3]; 0.63% in test [4]; 5.48% in [5]; 3.35% in [6]. The inhibition in test [7] is 18.5%; in test [8] it was 2.34%; in test [9], -1.72%; in test [10] it was 4.1%; in test [11], 9.93%; in [12], 5.35%. The inhibition in test [13] worked out at 24.1%; in test [14], 0.31%; in test [15] it was 8.11%; in test [16], 10.7%; in test [17] it was 38.4%; in test [18], 11.3%. The inhibition in test [19] is 38.9%; in [20] it was 5.92%.

As for `COc1cc2ncn(-c3cc(OCc4ccccc4C(F)(F)F)c(C(C)=O)s3)c2cc1OC`, the inhibition was 0.4% in test [1]; 3.6% in test [2]; 6.26% in test [3]; 1.7% in test [4]; 1.67% in test [5]; 1.77% in [6]. For the same molecule, the inhibition in test [7] is 5.32%; in [8], 1.44%; in test [9], -0.07%; in test [10] it was 1.52%; in test [11], 2.25%; in test [12] it was 2.59%. The inhibition in test [13] was 6.19%; in [14] it was -0.08%; in test [15] it was -3.94%; in test [16] it was 5.13%; in test [17], 5.83%; in test [18] it was 4.21%. The inhibition in [19] was 4.4%; in [20] it was -0.73%.

In the case of `COc1ccc(C2=C(N3CCc4ccccc43)C(=O)NC2=O)cc1`, the inhibition in test [1] came to 1.06%; in [2] it was 5.11%; in test [3], 3.99%; in [4], 1.27%; in test [5] it was 2.89%; in [6], 3.27%. Moreover, the inhibition is 2.59% in test [7]; 5.76% in [8]; -5.5% in test [9]; 4.63% in test [10]; 3.41% in test [11]; 4.87% in [12]. Moreover, the inhibition was 5.12% in test [13]; 3.72% in test [14]; -0.45% in test [15]; 5.73% in [16]; 7.39% in [17]; 6.3% in test [18]. The inhibition in [19] is 4.71%; in test [20], -3.24%.

In the case of `NC(=O)Cc1ccccc1Oc1nccc(-c2c(-c3ccc(F)cc3)ncn2C2CCNCC2)n1`, the inhibition in [1] is 0.51%; in test [2] it was 0.84%; in test [3] it was 2.97%; in [4] it was 0.07%; in test [5] it was 0.23%; in test [6], -1.59%. Moreover, the inhibition was 1.61% in test [7]; -3.58% in test [8]; -2.45% in [9]; 0.04% in test [10]; -0.3% in test [11]; 1.2% in test [12]. In addition, the inhibition in test [13] is 2.44%; in test [14] it was 2.88%; in test [15], -4.81%; in test [16], 3.8%; in test [17], 6.06%; in test [18], 3.3%. Moreover, the inhibition in test [19] is 4.77%; in test [20], -0.15%.
